# NIH3T3 tox: cytotoxic compounds in NIH 3T3 cells. Potency, µM (top dose mostly 96.7 µM), most hits filed as inhibitors. NIH 3T3 viability, CellTiter-Glo ATP luminescence, 48-72 h. 4.3% of 94,000 active; note: nearly all actives have a fitted effect of over 55% in size
#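 Luminescent ATP readout (CellTiter-Glo, 10 min RT) after 48 or 72 hr compound exposure of NIH 3T3 cells seeded at 400 cells/well in 1536-well format; quantitative HTS.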
# HEK cytotox: kills HEK 293 cells | HEK 293 viability, ATP luminescence (CellTiter-Glo), 48-72 h | Potency, µM (highest dose often 115 µM), actives largely listed as inhibitors | 6.6% of 94,000 active; note: nearly all actives have a fitted effect of over 60% in size
#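 HEK 293 cells at 250 cells/well were exposed to compounds by pintool transfer for 48 or 72 hr at 37 degree Celsius, 5% CO2. Viability was read as ATP-coupled luminescence with CellTiter-Glo after 10 min at room temperature.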
# Luciferase inh: Photinus pyralis luciferase inhibition; P08659; purified P. pyralis luciferase, luminescence, biochemical; Potency, µM (series often up to 115 µM), most hits filed as inhibitors; 2.5% of 76,000 active; note: nearly all actives have a fitted effect of over 65% in size
# Target sequence (P08659 whole entry, looked up): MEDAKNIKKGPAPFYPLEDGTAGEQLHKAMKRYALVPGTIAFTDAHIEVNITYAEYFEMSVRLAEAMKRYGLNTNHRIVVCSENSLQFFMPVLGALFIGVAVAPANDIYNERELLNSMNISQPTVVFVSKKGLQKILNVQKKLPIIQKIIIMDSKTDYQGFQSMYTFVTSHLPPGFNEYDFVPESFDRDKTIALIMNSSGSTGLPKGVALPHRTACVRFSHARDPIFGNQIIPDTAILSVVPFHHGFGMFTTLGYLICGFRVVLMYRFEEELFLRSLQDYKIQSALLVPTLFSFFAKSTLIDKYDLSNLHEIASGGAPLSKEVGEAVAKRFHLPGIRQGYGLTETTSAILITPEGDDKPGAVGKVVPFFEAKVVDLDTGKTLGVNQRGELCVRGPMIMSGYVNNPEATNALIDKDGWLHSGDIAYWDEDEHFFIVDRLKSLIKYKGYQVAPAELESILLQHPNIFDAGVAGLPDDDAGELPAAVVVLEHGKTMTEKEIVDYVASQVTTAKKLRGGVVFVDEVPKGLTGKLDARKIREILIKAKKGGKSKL
#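 Cell-free enzyme assay, 10nM P. pyralis luciferase, luciferin and ATP each at 10uM. Inhibition profiled over a 6-point titration, read as luminescence.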
# NPR1 antag: blocks ANP-stimulated signaling of human Npr1 receptor; HEK293 hNpr1 GloSensor cGMP, ANP-stimulated luminescence; Potency, µM (top dose mostly 46.3 µM), most hits filed as inhibitors; 1.6% of 76,000 active; calls by dose curve; note: nearly all actives have a fitted effect of over 60% in size
#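 HEK293 cells stably expressing human Npr1 and cGMP GloSensor pGS-40F, loaded 2 h with 2% GloSensor reagent, given compound 30 min at room temperature. Luminescence read before and 20 min after 0.1 nM hNppA.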
# A number is an active result; 0 = inactive; ? = inconclusive; - = not tested or not shown. In the library only some 11% were active in any assay of this set; here they are far more common. Unless noted, calls come from the whole dose curve; as a rule, active = well fitted curve in the direction sought with a large enough effect; inconclusive = small, poorly fitted or top-dose-only effect, or another doubt; inactive = no such curve, though single readings can be large; an effect the other way counts as inactive or inconclusive.
SMILES,NIH3T3 tox,HEK cytotox,Luciferase inh,NPR1 antag
Cc1cccc(N2Cc3c(ncnc3N3CCN(c4ncccn4)CC3)N(C)CC2=O)c1,0,0,-,-
CCOC(=O)C1(Cc2cccc(C(F)(F)F)c2)CCN(Cc2ccc(COC)o2)CC1,?,?,0,?
Cc1ccc2nc(C3CCCN(Cc4cccs4)C3)[nH]c(=O)c2c1 (configuration not stated),0,?,-,-
Cc1cc(Cl)ccc1-n1nc(C)c([C@@H]2C=C[C@@H](NC(=O)CCC(=O)O)C2)c1C,0,0,40µM,0
CCc1ccc(N2CC(c3noc(-c4ccc(OC)nc4OC)n3)CC2=O)cc1 (configuration not stated),?,45µM,0,0
O=C1CCN(Cc2ccncc2)CCCC(C(=O)NCc2cccc(C(F)(F)F)c2)CCN1 (configuration not stated),0,0,0,0
O=C(Cc1ccc(F)cc1)NC1CCN(Cc2cccc(-c3cccs3)c2)CC1,0,0,-,-
CS(=O)(=O)N1CCc2ccc(C(=O)Nc3ccc(Cl)c(C(F)(F)F)c3)cc21,0,20µM,18µM,?
COc1ccc(F)cc1-c1ccc(CN2CCC(N[S+](=O)([O-])c3cccc(C(F)(F)F)c3)C2)cc1 (configuration not stated),12.6µM,20µM,-,-
Cc1nc(-c2ccc(F)cc2)n(CC(=O)Nc2ccccc2)c(=O)c1CCO,0,45µM,0,0
O=C(Nc1ccc(Cl)cc1)N1CCCN(c2ccc3nnc(-c4ccccc4)n3n2)CC1,28µM,?,-,-
CC1(c2ccccc2)N(Cc2ccccc2C#N)C(=O)OC12CCN(C(=O)Cc1cccc(F)c1)CC2 (configuration not stated),0,?,0,0
Cc1ccc2c(C)c(C(=O)N3C[C@@H](NS(C)(=O)=O)[C@H](C(C)C)C3)oc2c1,?,45µM,0,0
CC(C)(C)NC(=O)C[C@@H]1CCNC[C@@H]1Cc1cc(-c2ccc(C(C)(C)C)cc2)on1,22.4µM,12.6µM,0,0
O=C(NCc1cccs1)c1nc2sccn2c1-c1cccnc1,?,0,-,-
COc1ccc(-c2cccc(C(=O)N3CCN([S+](=O)([O-])c4cccs4)CC3)c2)nn1,0,?,-,-
Cc1ccc(-c2cc3c(nc2-c2ccccc2)nc(C(=O)NCCN(C)C)n3C)cc1,11µM,40µM,0,0
CC1(C)CC(Nc2nccc(-c3cnn(-c4ccccc4)c3)n2)CC(C)(C)N1,20µM,?,0,0
O=C(Cc1c[nH]c2ncc(-c3ccc4c(c3)OCO4)cc12)N1CCOCC1,25µM,?,?,?
CCC1(N2CCN(S(=O)(=O)c3ccc(Cl)s3)CC2)CCN(S(C)(=O)=O)C1 (configuration not stated),?,?,0,0
CN(C)C(=O)C1CCc2nnc(-c3ccc(F)cc3)n21 (configuration not stated),0,0,-,-
O=C(c1ccc(=O)[nH]c1)N1CCCC(CCc2cccc(C(F)(F)F)c2)C1 (configuration not stated),?,?,0,0
CC1Oc2ccc(NC(=O)Cc3ccc(F)cc3)cc2CN(CC2CC2)C1=O (configuration not stated),?,39.8µM,0,0
C=CCn1cc2c3c(cccc31)[C@H](CC(C)C)N[C@H](C(=O)NCc1ccc(F)cc1)C2,?,?,0,0
O=C1NC2(CCN(Cc3ccccc3C(F)(F)F)CC2)COc2ccccc21,0,0,0,0
SMILES,NIH3T3 tox,HEK cytotox,Luciferase inh,NPR1 antag
Cc1ccc(Nc2ccnc(N3CCCC(C(=O)NCc4cccs4)C3)n2)cc1 (configuration not stated),17.8µM,10µM,-,-
CC1=C[C@@H](CN2CCOCC2)[C@H](C(C)C)C[C@H]1Cc1nnc(-c2ccccc2)o1,?,89µM,0,0
Cn1cc(-c2cc(=O)c3ccnc(-c4cccc5[nH]ccc45)c3o2)cn1,?,?,0,0
CC1=C[C@@H](CNCc2ccco2)[C@H](C(C)C)C[C@H]1Cc1nnc(-c2ccccc2F)o1,?,79µM,0,0
Cc1ccc(-c2nc(C(=O)NCc3cccc(C)c3)no2)cc1,?,79.4µM,?,0
CCc1cc(=O)n(CC(=O)Nc2cc(OC)c(OC)c(OC)c2)c(-c2ccccc2)n1,?,45µM,0,?
COc1cc(NC(=O)Nc2nc3c(s2)C[C@]2(C)CC[C@@H]4[C@H](OC(=O)[C@H]4C)[C@H]2[C@@H]3C)cc(OC)c1,?,?,?,0
CCOc1ccccc1C(=O)N1CCN(c2cc(-c3cccs3)[nH]n2)CC1,?,39.8µM,0,0
O=C(CCC(=O)n1ncc2c(Cl)cccc21)N1CCC(Cc2nc(C3CCOCC3)no2)CC1,0,?,0,12.6µM

# Assay outcomes: PubChem, National Center for Advancing Translational Sciences (NCATS)
